Assay outcomes from PubChem BioAssay.
Only some compounds are listed: those with a hit (about 11% of all), similar ones and a draw of the others.
HCV inhibitor: qHTS Assay for Inhibitors of Hepatitis C Virus (HCV). Huh7.5.1 HCVcc-Cre infection, luciferase reporter, 44 h. Potency, µM (doses to about 41.8 µM), inactives show top-dose activity change, negative = inhibition, usual class: inhibitors. 340,000 tested, 3.4% active. AID 651820, 2012; note: % is set by controls: 0 for no effect and ±100 for the full control effect
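HCVcc-Cre virus at an moi near 0.5 was added right after compound to cells cultured 4 h from seeding (1,000 cells/well). Luciferase activity was determined 44 h later, 15 min after substrate addition at RT.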
Pf growth 96h: Primary qHTS for delayed death inhibitors of the malarial parasite plastid, 96 hour incubation; P. falciparum luciferase reporter growth, 96 h; Potency, µM (series often up to 28.7 µM), for inactives: at the highest dose activity change, negative = inhibition, hits mostly inhibitors; 320,000 tested, 6.9% active; AID 504834, 2011; note: % is set by controls: 0 for no effect and ±100 for the full control effect
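Erythrocytes infected with luciferase-expressing P. falciparum were dispensed at 2% hematocrit and 0.05% parasitemia (final), then incubated with compounds 96 hours at 37 C in 5% CO2. Luminescence after detection reagent addition reported growth.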
Vaccinia Venus: qHTS for Stage-Specific Inhibitors of Vaccinia Orthopoxvirus: Venus Reporter Primary qHTS; Vaccinia virus Venus reporter expression, fluorescence; 330,000 tested, 0.46% active; Potency, µM (series often up to 36.5 µM), for the others: at the top dose activity change, negative = inhibition, actives largely listed as inhibitors; calls by dose curve; tested in A549 cells; note: % is set by controls: 0 for no effect and ±100 for the full control effect; nearly all actives have a fitted effect of over 30% in size
NS1 function inh: qHTS Assay for Inhibitors of Influenza NS1 Protein Function. Potency, µM (titrated, usually from 46.1 µM), inactives show top-dose activity, positive = more growth. 270,000 tested, 0.4% active. AID 2326, 2010; calls by dose curve; note: actives are rising curves; nearly all actives have a fitted effect of over 50% in size
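Read-out: OD600 growth recovery of NS1-expressing budding yeast. Cells grown overnight at 30C in -URA glucose medium, washed, resuspended and diluted 1:100 in 2% galactose assay medium, pH 6.0. Same strain lacking NS1 served as positive control.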
Pf growth 48h: Primary qHTS for delayed death inhibitors of the malarial parasite plastid, 48 hour incubation | P. falciparum luciferase growth in erythrocytes, 48 h | Potency, µM (doses to about 28.7 µM), for inactives: at the highest dose activity change, negative = inhibition, most hits filed as inhibitors | 310,000 tested, 5.9% active; note: % is set by controls: 0 for no effect and ±100 for the full control effect
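A one-generation exposure of luciferase-tagged malaria parasites in RPMI 1640/Albumax erythrocyte culture, 37 C and 5% CO2. Inhibition is inferred from decreased luminescence after adding detection reagent.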
VACV mCherry inh: qHTS for Stage-Specific Inhibitors of Vaccinia Orthopoxvirus: mCherry Reporter Primary qHTS. Vaccinia virus mCherry reporter infection, fluorescence. Potency, µM (highest dose often 36.5 µM), inactives show at the top dose activity change, negative = inhibition, hits mostly inhibitors. 310,000 tested, 0.63% active. AID 720579, 2013; calls by dose curve; tested in A549 cells; note: % is set by controls: 0 for no effect and ±100 for the full control effect; nearly all actives have a fitted effect of over 35% in size
An asterisk follows results filed as active. Unless noted, calls come from the whole dose curve; as a rule, active = well fitted inhibition curve with a large enough effect; inconclusive = small, poorly fitted or top-dose-only effect, or another doubt; inactive = no such curve, though single readings can be large or run the other way. Potency is the fitted concentration of half-maximal effect.

`Cc1cccn2c(=O)c(/C=C(\C#N)C(=O)NCc3ccco3)c(N3CCCCC3)nc12` gave HCV inhibitor 1%, Pf growth 96h 2.9µM*, Vaccinia Venus -6%, NS1 function inh 8%, Pf growth 48h inconclusive and VACV mCherry inh -13%.
`CC1(C)CC(=O)C2=C(C1)NC1=C(C(=O)c3ccccc31)C2c1ccc(O)cc1` (stereo not given) gave HCV inhibitor -20%, Pf growth 96h inconclusive, Vaccinia Venus 11µM*, NS1 function inh -4%, Pf growth 48h inconclusive and VACV mCherry inh inconclusive.
`COc1ccc(-c2c(-c3ccc(OCC(=O)NN)cc3O)n[nH]c2C(F)(F)F)cc1` gave HCV inhibitor -57%, Pf growth 96h 9.3µM*, Vaccinia Venus -7%, NS1 function inh inconclusive, Pf growth 48h 9.3µM* and VACV mCherry inh -18%.
For Cc1nc(Cl)sc1C(=O)Nc1ccccc1Cl the results were HCV inhibitor 13%, Pf growth 96h 17%, NS1 function inh -6% and Pf growth 48h inconclusive.
`CCCNC(=O)c1c(N)n(-c2cc(OC)cc(OC)c2)c2nc3ccccc3nc12` gave HCV inhibitor inconclusive, Pf growth 96h 10µM*, NS1 function inh -43% and Pf growth 48h inconclusive.
`Cc1ccccc1Cn1cnc2ccccc2c1=O` gave HCV inhibitor 19%, Pf growth 96h -22%, Vaccinia Venus -11%, NS1 function inh -6%, Pf growth 48h -3% and VACV mCherry inh inactive.
`CCOC(=O)c1c(NC(=S)Nc2ccccc2)sc2c1CCN(CCc1ccccc1)C2` gave Pf growth 96h 2.3µM*, NS1 function inh inconclusive and Pf growth 48h 13µM*.
Screening S=C(Nc1ccc(Oc2ccccc2)cc1)N1CCOCC1 returned HCV inhibitor -24%, Pf growth 96h 1.2µM*, Vaccinia Venus -15%, NS1 function inh -9%, Pf growth 48h 20% and VACV mCherry inh inactive.
For O=C1CC(N2CCN(c3ccccc3)CC2)C(=O)N1CCc1ccccc1 (stereo not given) the results were HCV inhibitor 0%, Pf growth 96h 11%, NS1 function inh -3% and Pf growth 48h 1%.
COc1ccc(Cl)cc1Nc1nc(-c2sc(NC(=O)c3ccco3)nc2C)cs1 was read as HCV inhibitor 2.5µM*, Pf growth 96h 5.9µM*, Vaccinia Venus -23%, NS1 function inh 12%, Pf growth 48h 15µM* and VACV mCherry inh -27%.
For COc1cccc(NC(=O)N(CCCN2CCOCC2)C(C)c2cc3ccccc3o2)c1 (stereo not given) the results were HCV inhibitor 9%, Pf growth 96h 12µM* and NS1 function inh 0%.
`CCN(c1ccccc1)S(=O)(=O)c1ccc(C(=O)Nc2cccc(C)n2)cc1` gave HCV inhibitor 11µM*, Pf growth 96h inconclusive and Pf growth 48h 9.3µM*.
For Cc1cc(C)nc(NCCCc2ccccc2)n1 the results were HCV inhibitor 1%, Pf growth 96h 13µM*, Vaccinia Venus -10%, NS1 function inh -11%, Pf growth 48h -27% and VACV mCherry inh -19%.
Cc1cc(C(=O)NCc2ccccc2)c2c(C)nn(-c3cccc(Cl)c3C)c2n1 was read as Vaccinia Venus -20% and VACV mCherry inh -14%.
Nc1nc(Nc2ccccc2)nc2c1ncn2[C@@H]1O[C@H](CO)[C@@H](O)[C@H]1O was read as HCV inhibitor 2µM*, Vaccinia Venus -3% and VACV mCherry inh -12%.
